The text below walks through data of PubChem BioAssay AID1259319 (Sanford-Burnham Center for Chemical Genomics, 2017).

About 1,800 (60%) of roughly 3,000 compounds were called active. The set was probably picked from earlier hits. The list is a sample of the results. Unmarked numbers belong to inactive results.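 The calls were made as follows: active = activation at or above a set limit, or at least 3 SD above the negative control mean; inactive = the rest.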

The target of this experiment is Nuclear receptor subfamily 1 group D member 1 (Homo sapiens) (UniProt P20393). As to the kind of experiment: Rev-erbα–DNA interaction modulation, retest – biochemical, FITC-DNA, fluorescence polarization, single point, confirmation (AID 1259319).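 Also: 0% = 35 nM protein with DMSO and 100% = 750 nM protein high control.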 The note with it: Rev-erb alpha FITC-DNA binding, 90 min, at 25 µM, active compounds read high.
Nuclear receptor subfamily 1 group D member 1 (Homo sapiens), sequence (P20393 whole entry, looked up): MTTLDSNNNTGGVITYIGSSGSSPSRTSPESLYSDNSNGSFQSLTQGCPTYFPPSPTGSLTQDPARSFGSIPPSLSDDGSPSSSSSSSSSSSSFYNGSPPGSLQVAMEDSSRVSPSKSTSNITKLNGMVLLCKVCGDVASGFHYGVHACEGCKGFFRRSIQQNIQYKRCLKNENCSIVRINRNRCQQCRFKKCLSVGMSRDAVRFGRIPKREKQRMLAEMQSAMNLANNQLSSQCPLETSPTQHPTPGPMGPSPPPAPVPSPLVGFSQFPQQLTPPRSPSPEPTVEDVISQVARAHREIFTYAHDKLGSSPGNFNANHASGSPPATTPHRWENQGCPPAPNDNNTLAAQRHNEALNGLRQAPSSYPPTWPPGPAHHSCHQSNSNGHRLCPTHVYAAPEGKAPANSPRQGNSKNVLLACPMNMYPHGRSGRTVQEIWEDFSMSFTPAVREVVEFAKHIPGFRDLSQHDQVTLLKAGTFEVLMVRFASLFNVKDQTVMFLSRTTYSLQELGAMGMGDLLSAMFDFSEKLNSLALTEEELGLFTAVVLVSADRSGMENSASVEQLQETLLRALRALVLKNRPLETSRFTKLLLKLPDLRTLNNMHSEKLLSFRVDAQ
Consider `COc1ccccc1N=Nc1c(O)[nH]c(=S)[nH]c1=O`, for which the activation is 41% (active).
For the compound `COC(=O)CN(CCCl)P1(=O)OCCCN1CCCl` (configuration not stated), the activation is -6.07%.
